# Source: PubChem BioAssay (NCI)
# About 83,000 compounds went through this panel and 20% of them were active in at least one assay; those are over-represented in the sample as a whole.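 Single-dose data. Exposure time 48 hours. Values below 10 considered active.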 Activity calls are given as the source filed them.
# Tested on: MDA-MB-468 breast
# Assay: NCI-60 one-dose screen, 48 h (100 = growth as untreated, 0 = no growth, -100 = all killed)
# Details: 10 µM unless noted
row,Structure (SMILES),growth
1,CC1(C)CC(=O)c2c(ccc(C(=O)C[C@@H](N)CO)c2N)O1,5.3% (active)
2,C(CCCC1=NCCO1)CCCC1=NCCO1,95% (inactive)
3,FC(F)(F)c1cc(Nc2ccc3cc(OCCCN4CCOCC4)ccc3n2)ccc1Cl,31.1% (inactive)
